This is a sample that favours compounds with a hit; in the whole collection about 7.4% have one here.
SMN2 splice enh = SMN2 splice variant enhancement; AID 1458; Potency, µM (titrated, usually from 46.1 µM), for inactives: at the highest dose activity change, positive = activation, most hits filed as activators; HEK293 SMN2-luciferase splicing reporter, luminescence, 30-36 h; hit rate 2.8% among 210,000; also: % of control where 0% means no effect; nearly all actives have a fitted effect of over 55% in size
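qHTS luciferase splicing reporter: luminescence rises when SMN2 exon 7 is included in transfected HEK293 cells. Compound exposure lasted 30-36 h at 37C, with 4.5 mM final sodium butyrate as control, followed by a ONE-Glo read.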
KinaseGlo FLuc = Kinase-Glo luciferase inhibition (counter-screen); Q27757; Kinase-Glo luciferase, ATP luminescence, 8 min; Potency, µM (titrated, usually from 38.3 µM), for the others: top-dose activity change, negative = inhibition, actives largely listed as inhibitors; hit rate 0.28% among 200,000; also: % is scaled to controls: 0 for no effect and ±100 for the full control effect; nearly all actives have a fitted effect of over 60% in size
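Luminescence was the read-out, taken after 8-minute incubation at ambient temperature. Luciferase turned over luciferin with 10 uM ATP in imidazole pH 7.2 buffer containing KCl, MgCl2, Tween 20 and BSA.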
Rab9 prom act = activates the Rab9 promoter; Huh7 Rab9 promoter-luciferase reporter, luminescence, 24 h; Potency, µM (series often up to 9.22 µM), for inactives: at the highest dose activation, negative = inhibition, hits mostly activators; hit rate 2.8% among 320,000; also: % of control where 0% means no effect; nearly all actives have a fitted effect of over 60% in size
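Huh7 cells stably carrying a Rab9 promoter-luciferase reporter, 1500 cells per well in OP-MEM I with 10% FBS, treated with compound 24 hours at 37C. Luciferase activity read by luminescence after 10 minutes with Amplite reagent.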
FLuc modulator = firefly luciferase modulation, counter-screen for miR-21 project. purified FLuc, Km substrates, luminescence inhibition. Potency, µM (highest dose often 57.5 µM), for the others: at the top dose activity change, negative = inhibition, hits mostly inhibitors. hit rate 6.9% among 360,000. AID 588342;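 also: plate controls were vehicle for no effect and reference inhibitor for full effect; nearly all actives have a fitted effect of over 55% in size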
Target sequence (P08659 whole entry, looked up): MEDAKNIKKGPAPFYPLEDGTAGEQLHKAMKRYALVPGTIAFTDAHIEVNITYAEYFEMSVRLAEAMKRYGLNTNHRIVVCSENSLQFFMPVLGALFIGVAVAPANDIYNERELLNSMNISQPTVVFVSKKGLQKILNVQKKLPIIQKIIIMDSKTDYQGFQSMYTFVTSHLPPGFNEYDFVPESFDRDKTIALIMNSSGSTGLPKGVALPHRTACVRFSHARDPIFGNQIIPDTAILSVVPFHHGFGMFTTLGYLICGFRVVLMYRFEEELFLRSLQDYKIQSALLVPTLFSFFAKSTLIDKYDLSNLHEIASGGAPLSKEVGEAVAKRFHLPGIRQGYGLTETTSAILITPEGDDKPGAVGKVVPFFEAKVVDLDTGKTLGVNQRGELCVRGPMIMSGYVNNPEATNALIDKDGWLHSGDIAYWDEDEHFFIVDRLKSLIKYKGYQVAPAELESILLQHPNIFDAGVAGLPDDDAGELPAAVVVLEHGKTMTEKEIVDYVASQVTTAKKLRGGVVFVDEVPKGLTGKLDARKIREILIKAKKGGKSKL
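Purified P. pyralis luciferase, 10 nM final, with Km-level 10 uM D-luciferin and 10 uM ATP in 50 mM Tris acetate pH 7.5, 10 mM Mg acetate, 0.01% Tween-20, 0.05% BSA; 6-point qHTS titration about 60 µM downward; luminescence read.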
ELG1 genotox = inducers of genotoxicity in HEK293T ELG1-luciferase cells. HEK293T ELG1-luciferase reporter, luminescence, 16 h. Potency, µM (doses to about 46 µM), inactives show at the highest dose activity change, positive = activation, hits mostly activators. hit rate 1.3% among 330,000; also: % of control where 0% means no effect; nearly all actives have a fitted effect of over 60% in size
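Screening used a luciferase reporter fused to human ELG1 in HEK293T cells. Luminescence was read on a CCD plate imager after 16 hr exposure and 30 min ONE-Glo incubation.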
NPC1 promoter act = activates the NPC1 promoter. hit rate 2.4% among 320,000. Potency, µM (highest dose often 9.22 µM), inactives show at the highest dose activation, hits mostly activators. Huh7 NPC1 promoter luciferase reporter, 24 h. AID 485313; also: % of control where 0% means no effect; nearly all actives have a fitted effect of over 60% in size
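Huh7 cells stably carrying NPC1 promoter–luciferase, plated in Opti-MEM with 10% FBS for 2 h, were exposed to compound in DMSO for 24 h at 37 °C; luciferase reagent was added for 10 min and luminescence read.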
Active calls of the source: *; ? = inconclusive; · = no result shown; [ ] = dose if it differs, or a comment. Calls follow the shape of the dose curve; as a rule, active = well fitted curve in the direction sought with a large enough effect; inconclusive = small, poorly fitted or top-dose-only effect, or another doubt; inactive = no such curve, though single readings can be large; an effect the other way counts as inactive or inconclusive. Potency is read from the fitted curve at half-maximal effect.

SMILES	SMN2 splice enh	KinaseGlo FLuc	Rab9 prom act	FLuc modulator	ELG1 genotox	NPC1 promoter act
CCN(CC)S(=O)(=O)c1cc(C(=O)Nc2ccccc2C(=O)O)ccc1OC	9.8%	2.7%	0.4%	6.01µM*	4.8%	15.9%
COC(=O)c1ccc(/C=N/NC(=O)c2ccccc2Cl)cc1	20.8%	-0.6%	18.5%	?	9.3%	14.0%
Cc1ccc(-n2cc(CN3CCN(Cc4nccn4C)CC3)c(-c3ccc(F)cc3)n2)cc1	·	-2.0%	-5.2%	?	-5.2%	-3.9%
COc1ccc(Cn2c(SCc3ccc(C(=O)NCc4ccc(C)cc4)cc3)nc3cccnc32)cc1	-17.4%	·	·	?	·	·
Cc1nn(-c2ccccc2Cl)c(Cl)c1/C=N/Nc1cccc(C(=O)O)c1	0.0708µM*	0.9%	0.0355µM*	0.12µM*	?	?
COC(=O)c1ccc(NC(=O)CCN2C(=O)C3C4CCC(C4)C3C2=O)cc1 (stereo not drawn)	·	·	6.6%	3.5%	2.6%	-5.0%
CC(=O)CCc1ccc(OCC(=O)Nc2cccc(S(=O)(=O)N(C)c3ccccc3)c2)cc1	·	·	-11.7%	10.7µM*	-2.0%	-1.5%
COc1cccc(/C=C2\SC(=O)N(CC(=O)NC3C=CS(=O)(=O)C3)C2=O)c1 (stereo not drawn)	·	·	6.1%	26.9µM*	-7.2%	-3.5%
Cc1nnc(Nc2ccc3c(c2)OCO3)c2ccccc12	18.0%	-0.6%	?	15.1µM*	?	?
CCOC(=O)CSc1nnc(NC(=O)c2ccc3c(c2)OCO3)s1	·	·	10.1%	1.07µM*	19.3%	-5.7%
O=C(CSc1nnc2[nH]c(=O)cc(-c3ccccc3)n12)Nc1ccc(OC(F)(F)F)cc1	·	·	·	2.39µM*	·	·
Cc1cc(N2CCN(C3CCCC3)CC2)n2ncc(-c3ccccc3)c2n1	-4.4%	-0.9%	7.4%	?	?	25.8%
COc1ccc(/C=C(/NC(=O)c2ccco2)C(=O)N2CCCC2=O)cc1	10.7%	1.2%	-3.0%	1.7%	0.2%	0.6%
CSCCC(NC(=O)COc1ccccc1)C(=O)O (stereo not drawn)	7.6%	0.6%	1.7%	4.4%	1.1%	-5.2%
Cc1ccc(NC(=O)c2cccc3cccnc23)cc1	·	·	1.58µM*	5.36µM*	?	2.51µM*
CC(=O)c1cccc(NC(=O)c2cc3nc(C)cc(C)n3n2)c1	12.6µM*	1.7%	2µM*	7.57µM*	8.2µM*	?
Cc1cccc(Nc2nc(-c3cccs3)cs2)n1	1.41µM*	-23.6%	2.51µM*	2.13µM*	?	?
Cn1nc(C(=O)Nc2ccc(S(=O)(=O)N3CCOCC3)cc2)c2ccccc2c1=O	8.5%	-3.4%	-2.5%	-2.4%	12.5%	-7.1%
Cc1ccc(Nc2c(-c3ccc(C)cc3)nc3ccc(C)cn23)cc1	7.8%	·	·	-1.8%	·	·
O=C(c1ccccc1)N1CCCCCC1	-13.5%	2.9%	-3.7%	0.2%	1.4%	0.1%
O=C(c1cc2c(ccc3ccccc32)o1)N1CCCCC1	·	·	0.891µM*	2.13µM*	?	1.26µM*
O=C(c1cc2c(ccc3ccccc32)o1)N1CCN(c2ncc(C(F)(F)F)cc2Cl)CC1	2.9%	-2.2%	-7.3%	2.0%	-1.3%	-1.4%
CC(/C=C/c1ccco1)=N\NC(=O)c1cc(C)[nH]n1	15.2%	0.9%	-3.9%	-2.5%	13.0%	4.4%
Cc1ccc(NC(=O)CN2C(=O)S/C(=C/c3ccc(-c4cccc(C(=O)O)c4)o3)C2=O)cc1	?	1.5%	13.4%	21.3µM*	-10.5%	12.7%
COC/C=C/C1=CC2=CC(=O)C(C)(OC(=O)c3cnc4ccccc4n3)C(=O)C2=CN1Cc1ccc2c(c1)OCO2 (stereo not drawn)	-8.6%[9.22 µM]	1.5%[7.66 µM]	·	·	·	·
COc1ccc(CCNC(=O)c2cc3c(=O)n(C)c4cc(Cl)ccc4c3s2)cc1OC	4.9%	·	·	-5.0%	·	·
Cc1cccc(C(=O)Nc2sc3c(c2C(=O)NC(C)C)CCCC3)c1	-1.0%	·	·	-7.1%	·	·
O=C(/C=C/c1cccc([N+](=O)[O-])c1)Nc1ccccn1	26.8%	-0.8%	2.82µM*	-1.2%	15.9%	?

Source: PubChem BioAssay (National Center for Advancing Translational Sciences (NCATS))
